A short description of experiment [1]: compound effects on lung adenocarcinoma cell viability – A549, calcein-AM fluorescence, 48 h, basal, profiling panel (AID 1162). Also: test concentration not given here. The conditions noted are these: higher = more signal.
The nature of experiment [2]: compound effects on differentiated 3T3-L1 adipocyte viability – cell-based, 3T3-L1 adipocytes, calcein-AM fluorescence, 48 h, basal, profiling panel (AID 1163). Also: test concentration not given here. The note with it: 3T3-L1 adipocytes viability, higher = more signal.
Experiment [3] in a line: compound effects on hepatocellular carcinoma cell viability – HepG2, calcein-AM fluorescence, 48 h, basal, profiling panel (AID 1164). Also: test concentration not given here. The conditions noted are these: higher = more signal.
Experiment [4] is described as follows: compound effects on multiple myeloma cell viability – MM1S, calcein-AM fluorescence, 48 h, basal, profiling panel (AID 1165).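 Also: viability of MM1S multiple myeloma cells under basal unstimulated conditions; test concentration not given here.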 The note with it: higher = more signal.
Experiment [5] in a line: calcein-AM signal in unstimulated myeloma cells – cell-based, calcein-AM fluorescence, 48 h, PK04 Diversity Set, profiling panel (AID 1166).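 Also: cells grown under basal conditions without added stimulus; test concentration not given here.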 The note with it: RPMI8226 myeloma viability, higher = more signal.
A short description of experiment [6]: JC-1 mitochondrial signal, unstimulated HepG2 cells – cell-based, JC-1 fluorescence, 24 h, 100 nL compound, profiling panel (AID 1167). Also: test concentration not given here. The note with it: HepG2 mitochondrial potential, higher = more signal.
A short description of experiment [7]: JC-1 mitochondrial signal, unstimulated adipocytes – cell-based, JC-1 fluorescence, 3T3-L1 adipocytes, 24 h, 100 nL compound, profiling panel (AID 1168). Also: test concentration not given here. The conditions noted are these: JC-1 mitochondrial fluorescence, higher = more signal, called active from +8 up or from −8 down.
A short description of experiment [8]: JC-1 mitochondrial signal, unstimulated myeloma cells – cell-based, JC-1 fluorescence, RPMI8226, 24 h, 100 nL compound, profiling panel (AID 1169). Also: test concentration not given here. The conditions noted are these: JC-1 mitochondrial potential fluorescence, higher = more signal.
Experiment [9] can be described thus: JC-1 mitochondrial signal, unstimulated MM1S myeloma – cell-based, JC-1 fluorescence, 24 h, 100 nL compound, profiling panel (AID 1170). Also: test concentration not given here. The note with it: MM1S mitochondrial potential, higher = more signal.
Experiment [10] in a line: resazurin metabolic signal in A549 cells – cell-based, resazurin fluorescence, 24 h, PK04 Diversity Set, profiling panel (AID 1171). Also: test concentration not given here. The conditions noted are these: A549 viability, higher = more signal, called active from +8 up or from −8 down.
Experiment [11] can be described thus: resazurin metabolic signal in HepG2 cells – cell-based, resazurin fluorescence, 24 h, PK04 Diversity Set, profiling panel (AID 1172). Also: test concentration not given here. The conditions noted are these: HepG2 viability, higher = more signal.
A short description of experiment [12]: budding yeast growth changes without added modifier – OD600, strain BY4716, 24 h, basal condition, primary screen (AID 1173). The note with it: S. cerevisiae BY4716 growth, OD600, 24 h; higher = more signal, called active from +8 up or from −8 down.
The nature of experiment [13]: viability profiling in MM1S myeloma cells – cell-based, resazurin fluorescence, basal, 24 h, PK04 Diversity Set, profiling panel (AID 1174). Also: test concentration not given here. The conditions noted are these: higher = more signal, called active from +8 up or from −8 down. Background: Resazurin is reduced to fluorescent resorufin, in cell work by metabolically active cells.
The target in experiment [14] is Dihydroorotate dehydrogenase (quinone), mitochondrial (Plasmodium falciparum (isolate 3D7)) (UniProt Q08210). As to the kind of experiment: inhibition of P. falciparum DHODH – biochemical, C-terminal His tag, absorbance 600 nm, primary screen (AID 1175).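 Also: recombinant parasite enzyme with a five histidine tag at its C terminus; test concentration not given here.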 The note with it: PfDHODH enzyme, DCIP absorbance 600 nm; higher = more signal, called active from +8 up or from −8 down.
Dihydroorotate dehydrogenase (quinone), mitochondrial (Plasmodium falciparum (isolate 3D7)), sequence (Q08210 whole entry, looked up): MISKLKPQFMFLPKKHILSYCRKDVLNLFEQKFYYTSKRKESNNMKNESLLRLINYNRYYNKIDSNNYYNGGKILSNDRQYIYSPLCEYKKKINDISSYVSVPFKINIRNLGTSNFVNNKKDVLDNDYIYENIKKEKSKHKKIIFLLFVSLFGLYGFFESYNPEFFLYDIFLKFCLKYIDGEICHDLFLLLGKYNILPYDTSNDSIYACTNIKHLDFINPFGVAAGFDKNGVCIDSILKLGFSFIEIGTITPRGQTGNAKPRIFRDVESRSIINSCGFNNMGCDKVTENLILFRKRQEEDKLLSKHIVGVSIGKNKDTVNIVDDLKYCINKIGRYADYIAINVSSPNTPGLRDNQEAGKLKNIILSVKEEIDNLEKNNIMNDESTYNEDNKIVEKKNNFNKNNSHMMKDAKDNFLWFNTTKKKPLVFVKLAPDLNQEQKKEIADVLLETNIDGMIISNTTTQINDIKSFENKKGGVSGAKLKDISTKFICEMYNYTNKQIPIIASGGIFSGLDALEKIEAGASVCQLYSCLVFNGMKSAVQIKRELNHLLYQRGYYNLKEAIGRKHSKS

Experiment [15] can be described thus: inhibition of PAO1 biofilm formation – strain PAO1, LB-PBS medium, absorbance 600 nm, primary screen (AID 1176). Also: test concentration not given here. The conditions noted are these: P. aeruginosa PAO1 growth/biofilm, A600, 12 h; higher = more signal.
A short description of experiment [16]: growth modulation of vineyard yeast isolate – strain RM11-1a, OD600, basal, 24 h, primary screen (AID 1177).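 Also: cultures grown under basal conditions with no added stressor; test concentration not given here.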 The note with it: S. cerevisiae RM11-1a growth, OD600, 24 h; higher = more signal, called active from +8 up or from −8 down.
A short description of experiment [17]: growth of efflux-deficient E. coli DRC39 – strain DRC39, OD650, 24 h, E. coli filamentation inducers, primary screen (AID 1178).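 Also: growth measured as culture turbidity by optical density at 650 nm; test concentration not given here.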 The note with it: E. coli DRC39 acrAB, higher = more signal, called active from +8 up or from −8 down.
Experiment [18] can be described thus: growth of efflux-deficient E. coli DRC39 – strain DRC39, OD650, 48 h, E. coli filamentation inducers, primary screen (AID 1179).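 Also: screen aims at cell division blockers that make cells filament.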 The conditions noted are these: E. coli DRC39 delta-acrAB growth, higher = more signal, called active from +8 up or from −8 down.
Experiment [19] in a line: viability profiling in RPMI8226 myeloma cells – cell-based, resazurin fluorescence, basal, 24 h, PK04 Diversity Set, profiling panel (AID 1180).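 Also: RPMI8826 multiple myeloma cell line at 5000 cells per well; test concentration not given here.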 The conditions noted are these: higher = more signal.
The target in experiment [20] is E3 ubiquitin-protein ligase XIAP (Homo sapiens) (UniProt P98170). As to the kind of experiment: small molecules binding XIAP protein – biophysical, small-molecule microarray, fluorescence 635 nm, primary screen (AID 1181).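 Also: score merges 667 nm emission and signal to noise over triplicate slides.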 The conditions noted are these: higher = more signal.
E3 ubiquitin-protein ligase XIAP (Homo sapiens), sequence (P98170 whole entry, looked up): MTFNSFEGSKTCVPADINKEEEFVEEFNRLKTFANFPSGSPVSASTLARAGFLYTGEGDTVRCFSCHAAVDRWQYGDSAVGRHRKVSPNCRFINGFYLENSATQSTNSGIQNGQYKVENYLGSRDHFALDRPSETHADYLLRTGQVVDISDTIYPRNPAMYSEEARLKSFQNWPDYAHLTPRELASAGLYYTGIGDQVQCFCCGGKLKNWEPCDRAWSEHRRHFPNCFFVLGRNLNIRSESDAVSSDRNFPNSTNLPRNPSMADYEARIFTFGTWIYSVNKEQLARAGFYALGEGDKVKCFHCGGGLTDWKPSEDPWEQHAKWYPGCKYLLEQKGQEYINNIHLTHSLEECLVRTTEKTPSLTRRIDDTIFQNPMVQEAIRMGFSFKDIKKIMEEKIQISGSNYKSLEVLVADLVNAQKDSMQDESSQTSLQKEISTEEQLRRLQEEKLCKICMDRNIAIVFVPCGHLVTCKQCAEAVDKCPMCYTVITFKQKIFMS

Each structure is given as a SMILES string. Activity calls are given as the source filed them. Unless noted, no rule for the calls is given here.

Take `O=C1c2ccccc2[C@](Cc2ccccc2I)(C(=O)NCC(F)(F)F)[C@H](c2ccc(CO)cc2)N1Cc1ccccc1Cl`: the z-score in experiment [1] is 0.0986; in [2], 0.46; in experiment [3] it was 0.0068; in [4] it was -1.06; in experiment [5], -1.55; in experiment [6] it was 0.798. In addition, the z-score in experiment [7] was 0.149 (inactive); in experiment [8], -0.68; in experiment [9], -1.34; in experiment [10] it was 1.57 (inactive); in experiment [11], 1.08; in [12] it was -1.32 (inactive). The z-score is 0.519 (inactive) in [13]; 0.723 (inactive) in experiment [15]; -0.838 (inactive) in [16]; 0.489 (inactive) in [17]; 0.53 (inactive) in experiment [18]; 0.417 in experiment [19]. Also, the composite z-score was -0.246 (inactive) in experiment [14] and -0.0663 in experiment [20].

Consider `COCCOC(=O)N1C(=O)[C@@]2(c3ccccc31)[C@H](C(=O)N1CCc3cc(OC)c(OC)cc3C1)[C@H]1C(=O)O[C@H](c3ccccc3)[C@H](c3ccccc3)N1[C@@H]2c1ccc(OCCO)cc1`, for which the z-score was 1.23 in experiment [1]; 1.48 in experiment [2]; 0.852 in experiment [3]; -1.1 in experiment [4]; 0.494 in experiment [5]; 0.384 in [6]. The z-score in [7] is 0.139 (inactive); in [8] it was -0.618; in experiment [9], -0.483; in [10], 0.779 (inactive); in experiment [11], -0.484; in experiment [12], 1.26 (inactive). In addition, the z-score in [13] was -0.13 (inactive); in [15] it was 2.41 (inactive); in [16], 2.61 (inactive); in experiment [17] it was -0.259 (inactive); in experiment [18], 0.144 (inactive); in experiment [19] it was 0.549. Besides, the composite z-score in experiment [14] is -0.76 (inactive); in experiment [20] it was -0.0405.

Turning to `C=C(/C(=C/C[C@H](OC(C)=O)c1ccc(CO)o1)c1cc(C(=O)OC)ccc1OC)C(C)C`, the z-score in experiment [1] is -0.431; in experiment [2], 1.4; in experiment [3], -0.812; in experiment [4], -2.37; in experiment [5], -2.03; in experiment [6], 0.256. Further, the z-score in experiment [7] is 1.13 (inactive); in experiment [8], 0.104; in [9], -0.227; in experiment [10] it was -0.369 (inactive); in experiment [11] it was -0.783; in experiment [12] it was 0.18 (inactive). Further, the z-score was -1.14 (inactive) in experiment [13]; -0.0342 (inactive) in experiment [15]; 0.447 (inactive) in [16]; -1.42 (inactive) in experiment [17]; -0.94 (inactive) in experiment [18]; -1.34 in [19]. In addition, the composite z-score was -3.65 (inactive) in [14] and -0.0807 in experiment [20].

As to `CC(C)C(O)C1C=CC2C(=O)N(c3ccccc3)C(=O)C2N1Nc1ccc([N+](=O)[O-])cc1` (stereo not given), the z-score in [1] is -0.821; in [2], -1.18; in [3] it was 0.497; in experiment [4], 0.637; in [5], -0.023; in experiment [6], -1.41. The z-score in [7] was -1.37 (inactive); in experiment [8], 0.766; in experiment [9] it was -1.07; in experiment [10] it was -0.397 (inactive); in experiment [11], -0.283; in experiment [12], -0.539 (inactive). Further, the z-score in experiment [13] was -0.413 (inactive); in experiment [15] it was 0.312 (inactive); in [16], -0.0749 (inactive); in experiment [17], -0.912 (inactive); in experiment [18] it was -0.347 (inactive); in experiment [19], -0.601. The composite z-score in experiment [14] is -0.0755 (inactive); in experiment [20], 0.302.
